In the supplement of paper PMC13380429:

System: Vero E6 infected with SARS-CoV-2
Assay: inhibition of SARS-CoV-2 cytopathic effect; higher = more antiviral protection, active = above 15
Conditions: 48 h

Measured: inhibition of SARS-CoV-2 cytopathic effect

CN(C)[C@@H]1CCc2[nH]c3ccc(NC(=O)c4ccc(F)cc4)cc3c2C1
inactive: 1 nM -0.2% | 8.33 nM 0.81% | 100 nM 1.23% | 833.33 nM 3.46% | 10000 nM 4.97%

CCS(=O)(=O)N1CC(CC#N)(n2cc(-c3ncnc4[nH]ccc34)cn2)C1 [baricitinib]
inactive: 1 nM 3.34% | 8.33 nM -0.51% | 100 nM -1.28% | 833.33 nM 0.06% | 10000 nM -2.55%

NC(=O)N1c2ccccc2CC(O)c2ccccc21 (stereo not given) [licarbazepine]
inactive: 1 nM -1.75% | 8.33 nM 1.29% | 100 nM -0.88% | 833.33 nM -6.25% | 10000 nM 0.95%

CCOC(=O)[C@H](CCc1ccccc1)N[C@@H](C)C(=O)N1CCC[C@H]1C(=O)O [enalapril]
inactive: 1 nM -1.51% | 8.33 nM -1.35% | 100 nM -0.07% | 833.33 nM 2.42% | 10000 nM 0.52%

CN(C)CCOC(=O)C(c1ccccc1)C1(O)CCCC1 (stereo not given) [cyclopentolate]
inactive: 1 nM -1.73% | 8.33 nM 1.59% | 100 nM -2.5% | 833.33 nM -0.18% | 10000 nM -1.17%

C#C[C@]1(O)CC[C@H]2[C@@H]3CCc4cc(OC)ccc4[C@H]3CC[C@@]21C [mestranol]
inactive: 1 nM 0.06% | 8.33 nM 0.82% | 100 nM 0.83% | 833.33 nM 0.76% | 10000 nM -0.67%

COc1cc2c(cc1OC)CN(C(=O)[C@@H](NCc1ccncc1)C(C)(C)C)CC2
inactive: 1 nM 2.06% | 8.33 nM 3.28% | 100 nM 2.93% | 833.33 nM 1.04% | 10000 nM 1.19%
